Data as given in PubChem BioAssay AID504832 (National Center for Advancing Translational Sciences (NCATS), 2011).
The whole screen tested about 310,000 compounds, of which about 18,000 (5.8%) were called active. About 22% were inconclusive and are not listed. Calls follow the shape of the dose curve; as a rule, active = well fitted inhibition curve with a large enough effect; inconclusive = small, poorly fitted or top-dose-only effect, or another doubt; inactive = no such curve, though single readings can be large or run the other way. For the sample, actives were picked, then their nearest neighbours and some compounds at random.

Assay: Primary qHTS for delayed death inhibitors of the malarial parasite plastid, 48 hour incubation
Conditions: P. falciparum luciferase growth in erythrocytes; series mostly up to 28.7 µM; activity change, negative = inhibition: at the top concentration
In short: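 Cell-based growth assay: transgenic P. falciparum expressing firefly luciferase, cultured in red cells within RPMI 1640 containing 0.5% w/v Albumax, 24 mM bicarbonate and gentamycin. A drop in luciferase activity indicates inhibition.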
% is scaled to controls: 0 for no effect and ±100 for the full control effect; potency is read from the fitted curve at half-maximal effect.

SMILES | activity change, negative = inhibition | Potency
O=C(c1cccc(S(=O)(=O)N2CCOCC2)c1)N1CCOCC1 | 3.35% (inactive) | –
CNC(=O)O/N=C(\N)Cc1csc2ccc(Cl)cc12 | – | 3.7 µM (active)
CNC(=O)c1ccc(NC(=O)c2cccc(C(F)(F)F)c2)cc1 | -18.5% (inactive) | –
CCn1c(C)cc(=O)cc1-c1ccc(Cl)cc1 | -13.4% (inactive) | –
O=C(NCCc1c[nH]c2ccccc12)C(=O)NCC1CCCO1 (configuration not stated) | 13.2% (inactive) | –
CCOC(=O)c1c(NC(=O)CSc2nccc(=O)[nH]2)sc(C)c1C | 5.21% (inactive) | –
CC(OC(=O)c1ccc(S(=O)(=O)N2CCOCC2)cc1)c1ccccc1 (configuration not stated) | -3.14% (inactive) | –
Cc1cccc(-n2c(C)cc(/C=N/NC(N)=S)c2C)c1 | -15.4% (inactive) | –
COc1ccc(CC(=O)OC(C)C(=O)Nc2ccc(S(N)(=O)=O)cc2)cc1 (configuration not stated) | 6% (inactive) | –
CN(Cc1ccccc1Cl)C(=O)C1CCC(=O)N(CCc2cccc(F)c2)C1 (configuration not stated) | -19.1% (inactive) | –
CN(C(=O)C1CCN(c2ncnc3c2nc2n3CCCCC2)CC1)C1CCCCC1 | -26.7% (inactive) | –
O=C(CCc1ccccc1)NCc1cccnc1 | 1.54% (inactive) | –
COc1cc(OC)cc(C(=O)Nc2nnc(SCC(=O)NCC3CCCO3)s2)c1 (configuration not stated) | 4.43% (inactive) | –
COc1ccc(N2CCN(C(c3cc4ccc(C)cc4[nH]c3=O)c3nnnn3C3CCCC3)CC2)cc1 (configuration not stated) | – | 1.85 µM (active)
COCCCn1c2nc3ccccc3nc2c2c(=O)n(Cc3ccc(Cl)cc3)c(C)nc21 | -3.86% (inactive) | –
COC(=O)C1=C(Nc2ccc(C)cc2)C=C(C)C(C(=O)OC)C1c1ccc(F)cc1 (configuration not stated) | – | 3.7 µM (active)
CCC(C)(NC(=O)c1ccccn1)C(=O)NC1CCCCC1 (configuration not stated) | 19.9% (inactive) | –
CC(CN1CCC(n2nccc2NC(=O)C2CCCC2)CC1)c1ccccc1 (configuration not stated) | 33.6% (inactive) | –
CCOc1ccc(OCC)c(NC(=O)CN(C)S(=O)(=O)c2cccc3nsnc23)c1 | – | 1.17 µM (active)
C=CC(COCc1ccccc1)N(Cc1ccccc1)S(=O)(=O)c1ccccc1Br (configuration not stated) | – | 9.28 µM (active)
O=C1C(=O)N(CCCO)C(c2ccccc2)/C1=C(\O)c1ccc(Br)cc1 (configuration not stated) | -14.6% (inactive) | –
Cn1ncc(Br)c1C(=O)NC1CCCC1 | 104% (inactive) | –
CCOc1cccc(SCc2noc(C(=O)NC(C)C)c2C(=O)O)c1 | 21.5% (inactive) | –
CCOC(=O)c1sc2nc(CSc3ccccc3)[nH]c(=O)c2c1C | 33.8% (inactive) | –
CCOC(=O)C1=C(c2ccccc2)NC(=O)NC1c1cc(OC)c(OC)cc1OC (configuration not stated) | 4.34% (inactive) | –
COc1cc2ccccc2cc1C(=O)Nc1ccc(NC(=O)c2cccs2)cc1 | – | 11.7 µM (active)
Cc1ccc(NS(=O)(=O)c2ccc3c(c2)oc(=O)n3C)c(C)c1 | 22% (inactive) | –
